Screens from PubChem.
A selection: hits, their analogues and other compounds. The true share with any hit is near 4.1%.
GRIN3A LBD mod: binders of NR3A ligand-binding domain, primary screen, biophysical, differential scanning fluorimetry, uHTS; NR3A LBD differential scanning fluorimetry, Tm shift; 0% = protein alone, 100% = glycine-bound protein; Tm shift relative to glycine control, % at 25 µM; AID 1259313, 2017; hit rate 2.5% among 340,000; Glutamate receptor ionotropic, NMDA 3A (GRIN3A) ligand-binding domain;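 active = melting temperature shift of at least 10% of the positive control shift, at one fixed dose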
MIN6 prolif-1: inducers of MIN6 beta-cell proliferation, primary screen, ATP luminescence, uHTS | MIN6 cells proliferation, ATPlite luminescence, 48 h; cells starved in 0.2% serum; 100% = growth in 10% serum | proliferation, % at 10 µM | hit rate 0.29% among 330,000 | AID 2380, 2010;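 active = compounds whose signal lies at least 3.5 SD above the mean of all wells on their plate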;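 also: 0% = DMSO-treated cells in low-serum medium and 100% = 10% serum control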
MPTP inh: mitochondrial permeability transition pore inhibitors, primary screen, biochemical, isolated mouse mitochondria, absorbance. Ca2+ swelling absorbance, 30 min. hit rate 1.4% among 360,000. inhibition, % at 10 µM. AID 602449, 2012;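 active = inhibition of 50% or more, scaled per plate between neutral and stimulator controls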;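 also: 0% = DMSO wells given calcium and 100% = 1 mM EGTA wells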
FAS TE block: FAS thioesterase domain inhibitors, primary screen, biochemical, fluorescence intensity, uHTS; Fatty acid synthase (Homo sapiens), P49327; recombinant FAS-TE, OMFH fluorogenic substrate, fluorescence endpoint; inhibition, % at 15 µM; hit rate 0.67% among 360,000; AID 602261, 2012;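 active = compounds whose normalised, plate-corrected inhibition of enzyme fluorescence in the single-dose primary screen is 50% or more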;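 also: 0% = DMSO with enzyme and 100% = substrate without enzyme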
pCIP destab: p/CIP-EGFP fusion destabilizers, primary screen, fluorescence, F442A cells. Q05BA5. 16 h. decrease of EGFP signal, % at 10 µM. hit rate 0.01% among 290,000;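 active = EGFP signal decrease of at least 30% at 10 µM or well 3 SD below plate mean, unless failing retest; inactive = the rest, including hits failing retest or dose response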
MIN6 prolif-2: inducers of beta-cell proliferation in MIN6, confirmation, MIN6 cells, mouse; 920 tested, under 10 active; shares compounds with MIN6 prolif-1; proliferation increase, % at 50 µM; ATPlite luminescence, 48 h; cells kept in 0.2% serum; scaled between 0.2% and 10% serum; AID 463095, 2010;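 active = proliferation increase above 40% at any of the four tested concentrations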
* marks the source's active call; other numbers are inactive results; x = no result shown.

SMILES	GRIN3A LBD mod	MIN6 prolif-1	MPTP inh	FAS TE block	pCIP destab	MIN6 prolif-2
COc1ccc(CCN2C(=O)COc3ccccc3C2C(=O)Nc2ccc3c(c2)OCCO3)cc1OC (stereo not given)	x	x	0	-8	x	x
CC(NC(=O)C1CCN(C(=O)c2ccc(F)cc2)CC1)c1ccc(S(N)(=O)=O)cc1 (stereo not given)	0	-3	-2	-6	x	x
COc1cccc(C(=Cc2ccc([N+](=O)[O-])cc2)C(=O)O)c1	x	x	0	-4	x	x
CCOc1ccccc1NC(=O)COC(=O)C1COc2ccccc2O1 (stereo not given)	x	x	1	-4	x	x
COc1cccc(-n2nc(C(C)=O)c(C#N)c2-c2ccco2)c1	1	9.4*	2	-3	-4	2
COc1ccc2c(Cl)c(C(=O)N/N=C/c3cccnc3)sc2c1	-9	15*	0	-3	-15	-2
COc1cccc(CNc2nc3cc(-c4ccccc4CO)sc3c(=O)n2C)c1	x	x	1	5	x	x
Oc1ccccc1-c1nc(N2CCCC2)c2ccccc2n1	-3	7.0*	0	20	-2	6
COc1cc2cc(CN(Cc3cccs3)C(=S)Nc3cccc(C)c3)c(=O)[nH]c2cc1OC	x	0	x	x	-15	x
O=C(Nc1ccc(S(=O)(=O)Nc2cnc3ccccc3n2)cc1)c1ccc([N+](=O)[O-])cc1Cl	-1	-2	1	-2	-11	x
COc1ccc(OC)c(NC(=O)Cc2c(C(=O)O)n(C)c3ccccc23)c1	2	4	1	-3	-7	x
CC(C(=O)N1CCN(Cc2ccccc2)CC1)c1ccc([N+](=O)[O-])cc1 (stereo not given)	1	1	1	28	-4	x
CC1(C)CNC(=O)CC(C)(C)N1O	-13	6.6*	0	-6	2	-4
CCOC(=O)c1c(NC(C)=O)sc2c(OCCN(CC)CC)c(Br)ccc12	-1	-7	0	12	-17	x
C=CCNC(=O)C1CC2Cn3c(nc4cc5ccccc5cc43)C2N1C (stereo not given)	12*	0	0	-6	-20	x
Cc1onc(C(=O)Nc2sc3c(c2C#N)CCCC3)c1[N+](=O)[O-]	-3	-2	6	-8	-5	x
N/C(=N\OC(=O)c1ccc2ccccc2c1)c1ccc(Br)cc1	24*	0	5	-3	2	x
CC1CCCCN1C(=O)COC(=O)c1cc([N+](=O)[O-])ccc1N (stereo not given)	-1	15*	-1	28	x	1
Cc1n[nH]c(C)c1NC(=O)CSc1nnnn1-c1cccc(F)c1	1	2	0	-6	x	x
CCn1c(=O)n(CC)c2cc(N3CCCC3)c(NC(=O)c3cccc(OC)c3)cc21	1	17*	1	-5	-5	-6
CC(=O)Nc1ccc(N2Cc3ccccc3C2)cc1	0	-2	2	-2	-2	x
COc1ccc(OC(=O)COc2cc(C)ccc2C)cc1	1	6.1*	0	10	-13	-1
COc1cc(NC(=O)CN(c2ccc(C)cc2)S(=O)(=O)c2c(C)nn(C)c2C)cc(OC)c1	-4	10*	2	14	-8	-6
COc1ccc(-c2cnnn2-c2ccc(N)cc2)cc1OC	0	7.6*	-2	-1	0	5
COc1ccc(C(=O)NCCCNC(=O)c2cnccn2)cc1Br	-2	9.2*	1	-6	-2	2
SMILES	GRIN3A LBD mod	MIN6 prolif-1	MPTP inh	FAS TE block	pCIP destab	MIN6 prolif-2
O=C(Nn1cnnc1)c1ccc(OC(F)(F)C(F)C(F)(F)F)cc1 (stereo not given)	-2	0	0	-6	-12	x
O=[N+]([O-])c1cccc(C=NN=C2c3ccccc3-c3ccccc32)c1	1	x	4	28	x	x
CCOc1ccc(C2CC(=O)NC(SCC(=O)OC)=C2C#N)cc1 (stereo not given)	2	1	-2	-5	-4	x
Cc1ccc(S(=O)(=O)NC(=O)C2(C)CCN2C(=O)c2ccccc2)cc1 (stereo not given)	x	x	0	-9	x	x
COc1ccc(N2C(=NC(=O)C3CC3)SC3CS(=O)(=O)CC32)cc1Cl (stereo not given)	0	11*	-2	-3	4	0
CCOC(=O)C1(Cc2ccccc2C)CCCN(C(=O)CCn2nccc2C)C1 (stereo not given)	0	11*	-1	-2	-9	-4
CCc1nn(C(CC)C(=O)NCc2cccc(OC)c2OC)c(=O)c2cc3occc3n12 (stereo not given)	-1	14*	-1	-3	21	-6
O=C(CNC(=O)c1ccccc1Cl)Nc1ccc(F)cc1	-8	7.0*	0	-13	9	-1
Cn1ccc(C(=O)Nc2ccc(Br)cc2Br)n1	-5	0	1	-2	-9	x
CCOc1ccc(N2C(=O)Nc3ccc(Br)cc3C2(O)C(=O)NCCN(C)C)cc1 (stereo not given)	1	0	-1	-4	3	x
Cc1nc2sc3c(c2c(=O)o1)CCCC3	-2	-2	-2	-2	-9	x
COc1ccc(NC(=O)c2c(Cl)cnn2C)c(C)c1	-1	-3	0	-2	-9	x
COc1ccccc1-n1c(-c2cc(-c3ccc(F)cc3)n[nH]2)n[nH]c1=S	19*	0	1	-4	-11	x
COc1cc(C)nc(NCc2ccccc2)n1	-1	6	2	-3	-7	x
CC1CCN(C(=O)C2CCC(CNS(=O)(=O)c3ccc4c(c3)C(C)(C)C(=O)N4C)CC2)CC1 (stereo not given)	x	x	-3	-1	x	x
CCOC(=O)c1[nH]c2ccc(OC)cc2c1NS(=O)(=O)c1ccc(Cl)s1	-20	5.3*	1	16	5	-6
O=S(=O)(c1ccc(Oc2ccc(F)c(Cl)c2)nc1)N1CCOCC1	-1	13*	-2	3	x	-2
Cc1noc(C)c1COc1ccccc1C(=O)Nc1cccc(S(=O)(=O)N(C)C)c1	1	14*	-2	8	x	-2
COc1cccc(CN2CCC(C)(Oc3cccc(Cl)c3)C2)c1OC (stereo not given)	x	x	0	4	x	x
Clc1ccc(-c2cn3ccccc3n2)cc1	2	0	0	2	6	x
CCOc1ccc2ncc(S(=O)(=O)c3ccccc3)c(N3CCC4(CC3)OCCO4)c2c1	x	0.0*	x	x	-5	-6
CC(C)Nc1nc(NC(C)(C)C)nc(Oc2ccc(=O)n(-c3ccccc3)n2)n1	0	7.5*	-2	0	-14	-6
O=C(NCc1ccco1)c1c(O)c2cccc3c2n(c1=O)CCC3	0	8.8*	1	5	-8	0
COc1ccc(CN2C(=O)C(CC(=O)NCc3cccs3)CC(C(=O)N3CCOCC3)=C2C)cc1 (stereo not given)	x	x	0	-8	x	x
